Results on 40 compounds are retold here after PubChem BioAssay (NCATS).

The source made the active and inactive calls. The call rests on the fitted dose curve; in most records, active means well fitted curve in the direction sought with a large enough effect; inactive means no such curve, though single readings can be large or run the other way.

In this experiment the target is Alpha-galactosidase (Coffea arabica) (UniProt Q42656). Nature of the experiment: Counterscreen for Glucocerebrosidase Inhibitors: qHTS Assay for Coffee Bean alpha-Galactosidase at pH 5.9 (AID 998). The settings on record: coffee bean alpha-galactosidase enzyme assay; series mostly up to 76.9 µM. An excerpt: NIH Chemical Genomics Center [NCGC]
Sequence of Alpha-galactosidase (Coffea arabica) (Q42656 whole entry, looked up): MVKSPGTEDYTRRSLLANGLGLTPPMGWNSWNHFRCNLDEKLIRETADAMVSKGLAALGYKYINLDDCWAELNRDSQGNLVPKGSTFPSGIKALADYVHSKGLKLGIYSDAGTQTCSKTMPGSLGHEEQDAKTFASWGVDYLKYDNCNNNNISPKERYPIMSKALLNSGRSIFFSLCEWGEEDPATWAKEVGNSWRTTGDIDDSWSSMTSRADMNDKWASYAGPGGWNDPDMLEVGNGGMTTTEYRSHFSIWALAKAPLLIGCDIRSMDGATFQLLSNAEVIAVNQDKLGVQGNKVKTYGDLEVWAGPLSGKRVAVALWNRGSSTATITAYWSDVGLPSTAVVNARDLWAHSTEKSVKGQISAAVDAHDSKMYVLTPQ
NIH Molecular Libraries Screening Centers Network [MLSCN]
PI Name: Zheng, Wei [NIH]
Alpha-galactosidase is a homodimeric glycoprotein that hydrolyzes the terminal alpha-galactosyl moieties from glycolipids and glycoproteins. Deficiency of this enzyme results in Fabry Disease with progressive accumulation of globotriaosylceramide and other glycosphingolipids in vascular endothelial cells that causes renal failure, myocardial infarction and stroke, and premature death in patients. It has reported that the improper folding and trafficking of alpha-galactosidase resulted from the genetic mutations may account for a significant numbers of Fabry patients. […] We optimized this coffee bean alpha-galactosidase assay in 1536-well plate format as a counter-screen assay for identifying the selective small molecule inhibitors of other lysosomal enzymes.
NCGC Assay Protocol Summary:
This is a fluorogenic enzyme assay with 4-Methylumbelliferyl alpha-D-galactopyranoside as the substrate and green coffee bean […] (from Sigma-Aldrich) as the enzyme preparation. Upon the hydrolysis of this fluorogenic substrate, the resulting product, […]. 4-Methyllumbelliferone, can be excited at 365 nm and emits at 440 nm which can be detected by a standard fluorescence plate reader. Data were normalized to the controls for basal activity (without enzyme) and 100% activity (with enzyme). In the AC50 values were determined from concentration-response data modeled with the standard Hill equation.
Assay buffer: 50 mM citric acid, 0.005% Tween-20, pH 5.9. (pH 5.9 is an optimal condition for this enzyme assay.)
1536-well assay protocol for the coffee bean alpha-galactosidase:
(1) Add 2 ul/well of enzyme (2 nM final)
(2) Add 23 nL compounds in DMSO solution. The final titration was 0.7 nM to 77 uM.
(3) Add 1 ul of substrate (80 uM final)
(4) Incubate at room temperature for 20 min.
(5) Add 2 ul stop solution (1M NaOH and 1M Glycine mixture, pH 10)
(6) Detect the assay plate in a ViewLux plate reader (PerkinElmer) with Ex=365 nm and Em=440nm.
Keywords: Alpha-galactosidase, Fabry Disease, pharmacological chaperone, chaperone therapy, high throughput screening, alpha-galactosidase inhibitor, MLSMR, MLSCN, NIH Roadmap, qHTS and NCGC
A general note: The purpose of a counterscreen is to sort out artefacts and off-target activity.
With `Cc1[nH]c(=O)c(C#N)cc1-c1ccc2nccn2c1`, the call was inactive.
For the compound `CN1[C@@H]2CC[C@H]1CC(OC(=O)c1c[nH]c3ccccc13)C2` (stereo not given in full), the compound was called inactive.
On to `COC(=O)C1=C(C)NC(C)=C(C(=O)OC)C1c1ccccc1[N+](=O)[O-]`, for which the outcome was inactive.
Next, `COC(=O)[C@@H](N)Cc1ccc(O)c(O)c1`: “inactive”; `CN(C)CCOC(c1ccccc1)c1ccccc1`: “inactive”.
Next, `COc1ccc(CN(CCN(C)C)c2ccccn2)cc1`: “inactive”.
Regarding `NC(=O)CN1CCCC1=O`, the result was inactive.
Next, `Cc1cc(C(C)(C)C)cc(C)c1CC1=NCCN1`: “inactive”.
As to `Clc1ccccc1C(c1ccccc1)(c1ccccc1)n1ccnc1`, the result was inactive.
Next, `CCN(CC)CCOCCOC(=O)C1(c2ccccc2)CCCC1`: “inactive”; `COc1cc2c(cc1OC)-c1cc(=Nc3c(C)cc(C)cc3C)n(C)c(=O)n1CC2`: “inactive”.
Next, `CN(C(=O)CCCOc1ccc2[nH]c(=O)ccc2c1)C1CCCCC1`: “inactive”.
Next, `OC(CN1CCC(Cc2ccc(F)cc2)CC1)c1ccc(Cl)cc1` (stereo not given): “inactive”; `CC(C)NCC(O)COc1ccc(COCCOC(C)C)cc1` (stereo not given): “inactive”.
Consider `O=C1CC2(CCCC2)CC(=O)N1CCCCN1CCN(c2ncccn2)CC1`, for which the outcome was inactive.
For `c1cc(CN2CCCCC2)cc(OCCCNc2nc3ccccc3s2)c1` the value was “inactive”; for `Cn1c(=O)c2c(ncn2C)n(C)c1=O`, “inactive”; for `O=C(O)CP(=O)(O)O`, “inactive”.
For `NCCc1ccc(O)c(O)c1` the value was “inactive”; for `CCOC(=O)Nc1ccc(NCc2ccc(F)cc2)nc1N`, “inactive”.
Next, `c1cnc(N2CCN(Cc3ccc4c(c3)OCO4)CC2)nc1`: “inactive”; `Nc1ccn([C@H]2CC[C@@H](CO)O2)c(=O)n1`: “inactive”; `CCCCC1C(=O)N(c2ccccc2)N(c2ccccc2)C1=O`: “inactive”.
Turning to `CN(C)C(=O)Oc1cccc([N+](C)(C)C)c1`, the result was inactive.
For `NS(=O)(=O)c1cc2c(cc1Cl)NCNS2(=O)=O` the value was “inactive”; for `OCCN1CCN(CCCN2c3ccccc3C=Cc3ccccc32)CC1`, “inactive”.
On to `CC1=C(CC(=O)O)c2cc(F)ccc2/C1=C\c1ccc(S(C)=O)cc1` (stereo not given), for which the call was inactive.
Next, `O=C(c1ccc(F)cc1)C1CCN(CCn2c(=O)[nH]c3ccccc3c2=O)CC1`: “inactive”; `CCCCNc1c(C(=O)OCC)c(C)nc2c1cnn2CC`: “inactive”.
For `C[N+](C)(C)CCCCCCCCCC[N+](C)(C)C` the value was “inactive”; for `COc1cc(C(=O)OCCCN2CCCN(CCCOC(=O)c3cc(OC)c(OC)c(OC)c3)CC2)cc(OC)c1OC`, “inactive”.
For `O=C(Nc1ccc([N+](=O)[O-])cc1Cl)c1cc(Cl)ccc1O` the value was “inactive”.
Take `c1ccc2nc(N3CCNCC3)ccc2c1`: the result was inactive.
For `CN(C)CCN(Cc1cccs1)c1ccccn1` the value was “inactive”; for `NC(=O)CC[C@@H](N)C(=O)O`, “inactive”.
For `CCc1cccc(N(C)C(N)=Nc2cccc3ccccc23)c1` the value was “inactive”; for `CC1=C(CC(=O)O)c2cc(F)ccc2/C1=C\c1ccc(S(C)(=O)=O)cc1`, “inactive”; for `CC1=C(C)C(=O)C(CCCCC#CCCCC#CCO)=C(C)C1=O`, “inactive”.
For `CCC(=O)c1ccc2c(c1)N(CCCN(C)C)c1ccccc1S2` the value was “inactive”; for `NCCc1cnc[nH]1`, “inactive”.
